Hit rate of the full screen: of about 69,000 compounds, about 8,600 (12%) showed an effect of 50% or more. This is one part of a sample in which strong results are shown more often than they occur.

The assay relates to Plasmodium berghei. In words: Screen against P. berghei liver stage (PbLuc), transformed with Luciferase, at 10uM. Format: functional, HepG2. To be noted: tested at 10 uM.
Take `c1cc(CNCc2ccc3c(c2)CCO3)cc(N2CCOCC2)n1`: the INHIBITION is recorded as -1.58%.
Regarding `CC(C)S(=O)(=O)N1C[C@@H](O)[C@H](N(C)Cc2ccc(F)cc2)C1`, the INHIBITION worked out at 30.75%.
Take `O=C(NCCN1CCCC1)C1(c2ccc(Cl)cc2)CCOCC1`: the INHIBITION was 33.85%.
On to `Cc1cccc(C(=O)Nc2ccc(OC3CCN(C)CC3)cc2)c1`, for which the INHIBITION came out at 63.5%.
Under `CN1CCc2c(C#N)c(NCCCN3CCOCC3)n3cnnc3c2C1` stands 3.95%; under `Cc1ccc(-c2cc(CNC(=O)N3CCC(N(C)C)CC3)on2)cc1`, 17.4%; under `Cc1noc(CN2CCC(Cc3ccc(F)cc3)CC2)n1`, 57.2%.
With `O=C(CCn1c(=O)oc2ccccc21)NCC(O)c1ccc(Cl)cc1` (centres undefined), the INHIBITION amounted to 18.2%.
Regarding `C=C(C)CN(CC)C(=O)CN(C)C1CCc2ccccc21` (centres undefined), the INHIBITION is -2.725%.
The figure for `CC(C)CN1CCC2(CCN(Cc3ccc(F)cc3)CC2)C1=O` is -15.9%; for `CCn1cc2c(n1)CN(C(=O)c1ccncc1)CC2COCC1CC1` (centres undefined) it is -30.1%.
Take `Fc1cccc(N2CCCC3(CN(Cc4cccnc4)CCO3)C2)c1` (centres undefined): the INHIBITION stood at 71.9%.
The figure for `CC(=O)c1ccc(C(=O)N2C[C@@H](CN3CCCC3)[C@@H](CO)C2)cc1` is 32.5%; for `COCCc1noc(CN2CCCC2c2noc(C3CC3)n2)n1` (centres undefined) it is -14.1%.
The figure for `COc1cc(NC(=O)N2CCCC2c2ccco2)cc(OC)c1` (centres undefined) is 45.5%; for `NC(=O)C1CCN(C(=O)NCc2ccccc2-n2cccn2)CC1` it is 44.1%; for `Cc1cc(-c2cnc(NC3CCCC3)nc2-c2ccc(C)o2)on1` it is 11.1%.
The figure for `Cc1nc(C)c(CC(=O)NCc2ccccc2F)s1` is 31.3%.
Turning to `Cc1n[nH]c(C2CN(C(=O)Cn3ccccc3=O)CCO2)n1` (centres undefined), the INHIBITION is 34.5%.
In the case of `COC(=O)CC1c2cccnc2C(=O)N1Cc1ccccc1` (centres undefined), the INHIBITION amounted to 36.6%.
Regarding `O=C(N[C@@H]1CC[C@@H](N2CCCC2)[C@@H]1O)c1cc2cccc(F)c2[nH]1`, the INHIBITION is -0.232%.
Consider `COc1ccc(C(=O)Nc2cccc(C(N)=O)c2)c(OC)n1`, for which the INHIBITION worked out at -26.1%.
The figure for `CCn1cc(CN2CCCN(C(=O)c3sccc3OC)CC2)cn1` is -34%; for `CCn1c(C)nnc1SCCNc1cc(OC)ncn1` it is 22.1%; for `COCCCNC(=O)c1cc(C(C)C)nc(N2CCCCCC2)n1` it is 37.5%.
Under `Cc1cc(-c2cnc(NC3CCCC3)nc2-c2ccco2)on1` stands -18.9%.
The figure for `Cc1cc(C(=O)N2CCN(c3nc4c(F)cccc4s3)CC2)no1` is -18.5%; for `COc1ccc(NC(=O)CCn2nc(-c3cccs3)oc2=O)cc1OC` it is -22.9%.
With `CC(=O)c1ccc(-n2c(C)cn(CCC#N)c2=O)cc1`, the INHIBITION was determined as 5.36%.
